These results are taken from PubChem BioAssay.

Assay [1] in a line: binders of probe aFSTL3 on microarray, primary screen, stem cell growth factor project, biochemical, small-molecule microarray, fluorescence 635/667 (AID 1064).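 Further: measures binding of the biotinylated anti-FSTL3 antibody to printed compounds.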 The following applies: higher = more signal.
Assay [2] is described as follows: binders from COS7 lysate, DM2A8 probe, primary screen, torsin A project, cell lysate, small-molecule microarray, fluorescence 635/667 (AID 1065). As to conditions: higher = more signal, COS7 lysate expressing mutant human TOR1A.
The nature of assay [3]: binders of probe aFGF2 on microarray, primary screen, stem cell growth factor project, biochemical, small-molecule microarray, fluorescence 635/667 (AID 1067).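 Further: measures binding of biotinylated aFGF2 protein to printed compounds on slides; z-score merges feature fluorescence and signal-to-noise across triplicate slides.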 As to conditions: higher = more signal.
Assay [4] can be described thus: binders of probe aFGF10 on microarray, primary screen, stem cell growth factor project, biochemical, small-molecule microarray, fluorescence 635/667 (AID 1071).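 Further: score merges 667 nm spot intensity and signal to noise from triplicate slides.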 As to conditions: higher = more signal.
The target in assay [5] is Neurogenic locus notch homolog protein 2 (Homo sapiens) (UniProt Q04721). The experiment in a line: Notch2 binders on small-molecule microarrays, primary screen, biochemical, small-molecule microarray, 635 nm fluorescence, stem cell growth factors (AID 1073). As to conditions: Notch2 binding, higher = more signal.
Assay [6] concerns the target Pro-neuregulin-1, membrane-bound isoform (Homo sapiens) (UniProt Q02297). The experiment in a line: NRG1 binders on small-molecule microarrays, primary screen, psychiatric disease protein project, biochemical, small-molecule microarray, fluorescence 635/667 (AID 1075).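 Further: score combines 667 nm spot fluorescence with signal to noise.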 The following applies: NRG1 binding, 635 nm fluorescence, higher = more signal.
The subject of assay [7] is Neuregulin-1 EGF-like domain. The experiment in a line: binders of neuregulin-1 EGF-like domain, primary screen, biochemical, small-molecule microarray, 635 nm fluorescence (AID 1081).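 Further: binding of the protein to compounds printed on small-molecule microarray slides.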 The following applies: small-molecule microarray binding, higher = more signal.
Assay [8] in a line: FRG1 promoter luciferase signal modulators, primary screen, FRG1 inhibition for FSHD, cell-based, C2C12 myotubes, firefly/Renilla luciferase, luminescence (AID 1084). As to conditions: higher = more signal, called active from +8 up or from −8 down.
A short description of assay [9]: binders of probe aFST on microarray, primary screen, stem cell growth factor project, biochemical, small-molecule microarray, fluorescence 635/667 (AID 1086).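 Further: score merges 667 nm fluorescence with signal-to-noise of each printed compound spot.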 The following applies: higher = more signal.
Assay [10] is described as follows: binders of probe aHhip on microarray, primary screen, stem cell growth factor project, biochemical, small-molecule microarray, fluorescence 635/667 (AID 1087).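 Further: score merges spot fluorescence at 667nm with spot signal to noise ratio.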 The following applies: higher = more signal.
Assay [11] relates to PRMT1 (protein arginine N-methyltransferase 1). Briefly: PRMT1 binders on small-molecule microarrays, primary screen, biochemical, small-molecule microarray, 635 nm fluorescence (AID 1088).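 Further: binding of Prmt1 protein to compounds spotted on small-molecule microarray slides.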 As to conditions: small-molecule microarray binding, higher = more signal.
The nature of assay [12]: yeast growth modulation, basal conditions, primary screen, YJM789 clinical isolate, OD600, 24 h (AID 1089).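 Further: growth of clinical yeast isolate S. cerevisiae YJM 789 seeded 1000 cells per well; test concentration not given here.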 As to conditions: S. cerevisiae YJM789 growth, higher = more signal, called active from +8 up or from −8 down.
Assay [13] is described as follows: fission yeast growth modulation, primary screen, strain 972, OD600, 24 h, no modulator (AID 1090).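 Further: basal condition with compound alone and no growth modifier present; test concentration not given here.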 The following applies: S. pombe 972 growth, higher = more signal, called active from +8 up or from −8 down.
Assay [14] can be described thus: S. cerevisiae growth modulation with rapamycin, primary screen, strain BY4716, OD600, 96 h (AID 1091). Further: test concentration not given here. As to conditions: higher = more signal, called active from +8 up or from −8 down.
Assay [15] concerns the target Torsin-1A-interacting protein 2 (Homo sapiens) (UniProt Q8NFQ8). Briefly: LULL1 binders on small-molecule microarray, primary screen, cell lysate, human LULL1 lysate, 635/667 nm fluorescence (AID 1092).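 Further: score merges per-feature 667 nm fluorescence with signal-to-noise.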 The following applies: hLULL1 lysate binding, 635 nm fluorescence, higher = more signal.
The nature of assay [16]: E. coli growth modulation, two-sided OD650, primary screen, E. coli filamentation project, strain DRC41, 24 h (AID 1093).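 Further: MC1000 strain lacking acrAB efflux and sulA so SOS filamentation is blocked; test concentration not given here.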 The following applies: OD650, 24 h, higher = more signal, called active from +8 up or from −8 down.
The nature of assay [17]: small-molecule microarray binders of probe aLefty2, primary screen, biochemical, biotinylated probe, 635/667 nm fluorescence (AID 1094).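 Further: score merges spot fluorescence near 667 nm with spot signal-to-noise ratio.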 As to conditions: higher = more signal.
Assay [18] deals with Noggin (protein binding on small-molecule microarray). Briefly: Noggin binders on small-molecule microarray, primary screen, biochemical, 635/667 nm fluorescence (AID 1095).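 Further: score merges 667 nm feature fluorescence with signal to noise over triplicate slides.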 As to conditions: 635 nm fluorescence, higher = more signal.
For assay [19], the target named is Neurogenic locus notch homolog protein 3 (Homo sapiens) (UniProt Q9UM47). The experiment in a line: NOTCH3 binders on small-molecule microarray, primary screen, biochemical, 635/667 nm fluorescence (AID 1096). The following applies: NOTCH3 binding, 635 nm fluorescence, higher = more signal.
Assay [20] can be described thus: small-molecule microarray binders of probe aEGFR, primary screen, biochemical, biotinylated probe, 635/667 nm fluorescence (AID 1097).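 Further: probe is a biotinylated anti-EGFR antibody binding compounds printed on slides; score combines fluorescence near 667 nm and signal to noise of each spot.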 As to conditions: higher = more signal.

Where “and” joins values, the source holds several entries; their conditions need not be identical. Identical values can stand only once. Some structures have more than one record in an assay (separate samples or runs), and their calls can disagree. Calls of active or inactive are those of the source.

Sequence of Torsin-1A-interacting protein 2 (Homo sapiens) (Q8NFQ8 whole entry, looked up): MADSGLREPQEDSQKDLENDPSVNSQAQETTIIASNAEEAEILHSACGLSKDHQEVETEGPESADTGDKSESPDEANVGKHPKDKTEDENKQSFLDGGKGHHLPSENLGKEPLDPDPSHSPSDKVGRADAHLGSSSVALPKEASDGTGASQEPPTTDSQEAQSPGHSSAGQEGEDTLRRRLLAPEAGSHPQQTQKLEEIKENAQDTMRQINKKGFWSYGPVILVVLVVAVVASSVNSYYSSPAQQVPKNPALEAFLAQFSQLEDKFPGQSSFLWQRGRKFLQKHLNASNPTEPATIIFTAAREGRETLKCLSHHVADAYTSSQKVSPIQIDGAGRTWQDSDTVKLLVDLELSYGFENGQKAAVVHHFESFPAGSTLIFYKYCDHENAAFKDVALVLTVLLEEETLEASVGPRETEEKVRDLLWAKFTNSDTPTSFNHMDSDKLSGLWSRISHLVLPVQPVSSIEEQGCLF
Sequence of Pro-neuregulin-1, membrane-bound isoform (Homo sapiens) (Q02297 whole entry, looked up, the tested form may be a part, canonical isoform): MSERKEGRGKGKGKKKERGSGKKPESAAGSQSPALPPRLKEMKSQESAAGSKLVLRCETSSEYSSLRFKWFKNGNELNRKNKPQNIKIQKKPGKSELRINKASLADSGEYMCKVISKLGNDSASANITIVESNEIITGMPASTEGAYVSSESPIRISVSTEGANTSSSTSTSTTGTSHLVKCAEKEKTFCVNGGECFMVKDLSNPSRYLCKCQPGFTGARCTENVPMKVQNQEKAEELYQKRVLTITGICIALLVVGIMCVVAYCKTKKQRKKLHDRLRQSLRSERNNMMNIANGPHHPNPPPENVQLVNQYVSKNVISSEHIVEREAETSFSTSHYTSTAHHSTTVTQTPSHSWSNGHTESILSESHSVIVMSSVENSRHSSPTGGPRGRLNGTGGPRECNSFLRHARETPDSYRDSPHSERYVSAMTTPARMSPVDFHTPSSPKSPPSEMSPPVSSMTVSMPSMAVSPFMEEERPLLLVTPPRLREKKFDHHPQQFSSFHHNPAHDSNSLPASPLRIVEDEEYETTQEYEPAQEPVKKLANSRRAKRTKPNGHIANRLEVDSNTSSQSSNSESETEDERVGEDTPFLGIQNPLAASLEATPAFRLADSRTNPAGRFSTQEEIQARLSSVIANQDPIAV
Sequence of Neurogenic locus notch homolog protein 3 (Homo sapiens) (Q9UM47 whole entry, looked up): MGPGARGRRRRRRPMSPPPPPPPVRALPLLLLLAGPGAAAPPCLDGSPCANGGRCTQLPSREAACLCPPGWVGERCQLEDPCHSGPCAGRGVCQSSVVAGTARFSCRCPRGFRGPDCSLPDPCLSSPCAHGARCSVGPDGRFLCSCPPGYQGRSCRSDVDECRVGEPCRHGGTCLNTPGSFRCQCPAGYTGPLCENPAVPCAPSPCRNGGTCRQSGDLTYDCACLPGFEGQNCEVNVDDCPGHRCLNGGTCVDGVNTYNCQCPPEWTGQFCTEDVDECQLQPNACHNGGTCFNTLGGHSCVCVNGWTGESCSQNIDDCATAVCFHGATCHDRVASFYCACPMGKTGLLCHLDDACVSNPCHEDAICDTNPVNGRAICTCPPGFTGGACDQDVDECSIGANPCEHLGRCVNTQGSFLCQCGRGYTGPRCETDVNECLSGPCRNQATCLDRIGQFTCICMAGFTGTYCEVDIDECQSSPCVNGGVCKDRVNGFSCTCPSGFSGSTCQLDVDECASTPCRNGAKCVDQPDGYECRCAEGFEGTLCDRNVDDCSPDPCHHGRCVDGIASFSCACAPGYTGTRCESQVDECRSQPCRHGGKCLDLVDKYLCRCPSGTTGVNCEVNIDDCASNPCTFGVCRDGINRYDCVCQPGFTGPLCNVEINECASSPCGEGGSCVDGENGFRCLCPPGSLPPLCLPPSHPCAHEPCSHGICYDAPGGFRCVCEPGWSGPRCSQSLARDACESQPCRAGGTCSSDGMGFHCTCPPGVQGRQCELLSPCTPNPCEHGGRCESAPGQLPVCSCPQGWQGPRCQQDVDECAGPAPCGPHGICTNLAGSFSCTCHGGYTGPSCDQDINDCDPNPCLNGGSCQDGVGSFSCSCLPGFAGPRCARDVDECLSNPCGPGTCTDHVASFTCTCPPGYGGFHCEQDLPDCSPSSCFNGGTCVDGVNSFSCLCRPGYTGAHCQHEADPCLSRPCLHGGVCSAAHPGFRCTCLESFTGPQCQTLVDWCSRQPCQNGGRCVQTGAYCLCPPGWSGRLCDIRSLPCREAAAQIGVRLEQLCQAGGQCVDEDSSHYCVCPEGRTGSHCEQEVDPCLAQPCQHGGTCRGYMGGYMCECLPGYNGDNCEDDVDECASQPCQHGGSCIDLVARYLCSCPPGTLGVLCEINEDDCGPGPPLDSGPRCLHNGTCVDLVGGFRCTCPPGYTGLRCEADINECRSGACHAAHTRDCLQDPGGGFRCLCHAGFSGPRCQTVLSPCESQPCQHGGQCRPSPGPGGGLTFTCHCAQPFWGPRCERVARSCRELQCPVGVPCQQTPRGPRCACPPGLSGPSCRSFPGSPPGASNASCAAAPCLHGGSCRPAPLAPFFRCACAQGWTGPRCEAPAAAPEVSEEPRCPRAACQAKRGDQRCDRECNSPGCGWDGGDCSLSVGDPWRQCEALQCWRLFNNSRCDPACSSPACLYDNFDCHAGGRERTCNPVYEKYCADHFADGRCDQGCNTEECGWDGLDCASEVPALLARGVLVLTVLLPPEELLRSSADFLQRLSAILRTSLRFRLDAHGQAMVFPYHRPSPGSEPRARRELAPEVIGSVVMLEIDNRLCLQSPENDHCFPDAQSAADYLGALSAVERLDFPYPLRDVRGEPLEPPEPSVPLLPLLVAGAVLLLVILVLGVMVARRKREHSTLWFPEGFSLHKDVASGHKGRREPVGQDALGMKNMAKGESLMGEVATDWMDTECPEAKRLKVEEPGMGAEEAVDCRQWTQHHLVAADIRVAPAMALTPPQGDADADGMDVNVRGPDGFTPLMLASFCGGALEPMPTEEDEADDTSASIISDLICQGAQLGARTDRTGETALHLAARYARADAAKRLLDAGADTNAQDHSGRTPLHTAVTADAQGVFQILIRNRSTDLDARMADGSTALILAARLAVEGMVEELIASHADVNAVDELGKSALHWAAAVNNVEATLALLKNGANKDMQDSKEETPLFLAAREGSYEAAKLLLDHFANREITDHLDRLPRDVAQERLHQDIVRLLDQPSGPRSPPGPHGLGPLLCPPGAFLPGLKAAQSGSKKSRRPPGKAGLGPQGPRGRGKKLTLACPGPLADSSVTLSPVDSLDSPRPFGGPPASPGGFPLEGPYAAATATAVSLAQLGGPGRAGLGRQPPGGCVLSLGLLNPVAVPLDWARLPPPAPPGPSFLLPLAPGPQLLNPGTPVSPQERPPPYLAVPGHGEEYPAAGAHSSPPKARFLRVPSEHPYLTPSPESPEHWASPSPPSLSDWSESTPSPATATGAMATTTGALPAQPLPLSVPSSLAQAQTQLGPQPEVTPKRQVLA

For the compound `COC(=O)[C@@]1(Cc2ccccc2)[C@H]2c3cc(C(=O)N(C)C)n(Cc4ccc(C)c(F)c4F)c3C[C@H]2CN1C(=O)c1ccccc1`, the composite z-score in [1] is 1 and 0.986; in assay [2] it was -0.481 and 0.787; in assay [3], 0.162 and 0.639; in assay [4], 0.384 and 0.451; in assay [5], 1.5 and 1.71; in assay [6], 1.39 and 1.48. The composite z-score was 1.39 and 1.12 in assay [7]; 0.705 and 2.39 in assay [9]; 0.176 and 0.567 in assay [10]; -0.325 and 1.23 in assay [11]; 3.44 and 3.67 in [15]; 0.378 and 0.513 in assay [17]. Further, the composite z-score in [18] was -0.566 and 0.645; in [19], 0.636 and 1.06; in assay [20], 0.168 and 0.646. The z-score in [8] is 3.35 (inactive) and -0.497 (inactive); in [12] it was -0.542 (inactive) and -0.0959 (inactive); in [13], -0.991 (inactive) and 1.01 (inactive); in [14], -0.447 (inactive) and 1.48 (inactive); in assay [16], -0.359 (inactive) and -0.543 (inactive).

`CCCNC(=O)OC[C@H]1O[C@H](CCON=C(C)CCN2CCc3nc(-c4ccccc4)c(-c4ccccc4)cc3C2)C=C[C@@H]1Oc1ccc(OC)cc1`: the composite z-score in assay [1] was -0.369; in assay [2], 0.0379; in assay [3], -0.116; in [4], 0.118; in assay [5] it was -0.247; in assay [6] it was 0.48. The composite z-score in assay [7] was 0.524; in [9], 0.142; in assay [10], -0.0994; in assay [11] it was 0.497; in [15], 1.04; in [17] it was -0.0638. Moreover, the composite z-score in assay [18] was 0.553; in assay [19], -0.105; in assay [20] it was 0.0321. Also, the z-score in assay [8] was 0.198 (inactive); in assay [12], 1.12 (inactive); in [13] it was -0.724 (inactive); in assay [14] it was -3.57 (inactive); in assay [16], 0.385 (inactive).

Consider `C[N+](C)(C)CCCCCCNC(=O)[C@@H]1C[C@@H]2C(=O)N[C@@H](CCCC[N+](C)(C)C)C(=O)N2[C@@H]1c1ccc(O)cc1`, for which the composite z-score in [1] is 0.245 and -0.175; in assay [2] it was 0.0279 and -0.0321; in assay [3], -0.12 and -0.181; in assay [4] it was 0.0015 and -0.155; in assay [5] it was -0.423 and -0.213; in [6], 0.142 and 1.11. The composite z-score was 1.35 and 1.36 in assay [7]; -0.12 and -0.0447 in assay [9]; -0.206 and -0.266 in [10]; 1 and 1.3 in [11]; 0.611 and 2.02 in [15]; -0.0356 and -0.117 in [17]. The composite z-score was 1.21 and 1.28 in assay [18]; 0.643 and 0.994 in assay [19]; -0.122 and -0.128 in assay [20]. Besides, the z-score in assay [8] was 0.403 (inactive) and 2.73 (inactive); in assay [12], 0.272 (inactive) and 0.534 (inactive); in [13] it was 0.352 (inactive) and 0.356 (inactive); in assay [14], 0.02 (inactive) and 0.327 (inactive); in [16] it was 0.392 (inactive) and -0.176 (inactive).

Take `COc1ccc(COC(=O)NN=C2C[C@@H](O)[C@@H](O)[C@@H]3[C@@H]4C(=O)N(C(C)(C)C)C(=O)[C@@H]4CC[C@H]23)cc1`: the composite z-score is -0.494 in assay [1]; 0.602 in [2]; -0.0439 in assay [3]; 0.799 in assay [4]; 0.29 in assay [5]; 1.46 in assay [6]. In addition, the composite z-score is 1.13 in assay [7]; 0.0715 in [9]; -0.13 in assay [10]; 1.28 in [11]; 2.14 in [15]; -0.277 in [17]. For the same compound, the composite z-score in [18] was 0.468; in assay [19] it was 0.469; in assay [20], -0.132. In addition, the z-score is -1.03 (inactive) in [8]; -1.76 (inactive) in assay [12]; -1.05 (inactive) in assay [13]; -0.715 (inactive) in assay [14]; -0.0531 (inactive) in [16].

Consider `C=CC[C@@H](O)c1ccc(OCCO)cc1`, for which the composite z-score in [1] is 0.137 and 0.75; in assay [2], -0.827 and -0.804; in assay [3], -0.0908 and -0.279; in assay [4], -0.0284 and -0.887; in assay [5] it was -1.41 and -2.02; in [6] it was -0.773 and -0.567. Further, the composite z-score in assay [7] is -0.0171 and 0.209; in [9], -0.871 and -1.16; in assay [10], -0.184 and -0.134; in assay [11], 0.347 and -0.516; in [15], -0.821 and -0.479; in [17], 0.0698 and 0.066. In addition, the composite z-score in assay [18] was 0.29 and -0.934; in assay [19] it was -1.03 and -0.668; in assay [20] it was -0.272 and -0.305. Moreover, the z-score in [8] is 0.373 (inactive) and 1.07 (inactive); in assay [12], -2.53 (inactive) and -2.22 (inactive); in assay [13], -10.4 (active) and -1.63 (inactive); in assay [14], -0.121 (inactive) and -0.238 (inactive); in assay [16] it was 0.638 (inactive) and 0.664 (inactive).

As for `CC(C)[Si]1(C(C)C)OCc2cc(CCCc3cc4c(c(CCc5ccccc5)n3)[Si](C(C)C)(C(C)C)OC4)nc(CCc3ccccc3)c21`, the composite z-score is -0.0088 and -0.516 in [1]; 0.0696 and 0.445 in assay [2]; -0.105 and -0.12 in assay [3]; -0.841 and 0.402 in assay [4]; -0.0702 and 0.469 in assay [5]; -0.429 and -0.0826 in assay [6]. The composite z-score is -0.688 and 0.277 in assay [7]; -0.0006 and 0.0171 in assay [9]; 0.141 and 0.065 in assay [10]; 0.393 and 0.722 in [11]; 0.227 and 0.364 in [15]; -0.128 and -0.0479 in assay [17]. The composite z-score in assay [18] was -0.0022 and 0.42; in assay [19], -0.604 and 0.721; in assay [20] it was -0.157 and -0.0594. Besides, the z-score is -0.712 (inactive) and 0.124 (inactive) in assay [8]; 0.873 (inactive) and 0.702 (inactive) in assay [12]; -19.7 (active) and 0.733 (inactive) in assay [13]; -1.25 (inactive) and 0.323 (inactive) in assay [14]; 2.13 (inactive) and -1.16 (inactive) in [16].
